Data published in PMC5540273 (PLoS ONE, 2017).

What was measured:
Conditions in all cases: concentration: 1 μM, replicates: in singlicate; n = 1
PDPK1 = tested on: PDPK1
PFTAIRE2 = tested on: PFTAIRE2
PFTK1 = tested on: T1, PFTK1
T1 construct: gene CDK14

PHKG1 = tested on: PHKG1
PHKG2 = tested on: PHKG2
PIK3C2B = tested on: PIK3C2B
PIK3C2G = tested on: PIK3C2G
PIK3CA = tested on: PIK3CA
PIK3CB = tested on: PIK3CB
PIK3CD = tested on: PIK3CD
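Note: KINOMEscan kinase panel screen.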

| SMILES | %Inh (PDPK1) [%] | %Inh (PFTAIRE2) [%] | %Inh (PFTK1) [%] | %Inh (PHKG1) [%] | %Inh (PHKG2) [%] | %Inh (PIK3C2B) [%] | %Inh (PIK3C2G) [%] | %Inh (PIK3CA) [%] | %Inh (PIK3CB) [%] | %Inh (PIK3CD) [%] |
| --- | --- | --- | --- | --- | --- | --- | --- | --- | --- | --- |
| Cl.c1ccc(Cn2cnc3cc(Nc4ncnc5ccccc45)ccc32)cc1 [GW272142] | 0 | 16 | 23 | 0 | 1 | 3 | 0 | 1 | 71 | 0 |
| Nc1n[nH]c2ncc(-c3ccccc3)cc12 [SB-517081] | 0 | 7 | 10 | 0 | 0 | 3 | 0 | 0 | 0 | 0 |
| Nc1ncnc2c1ncn2-c1ccc(Cl)cc1 [AH2635] | 0 | 0 | 17 | 0 | 0 | 0 | 0 | 0 | 0 | 0 |
| Cc1ccccc1COc1cc(-n2cnc3cc(Cl)ccc32)sc1C(N)=O [GW813349] | 0 | 0 | 0 | 0 | 0 | 24 | 17 | 21 | 0 | 0 |
| COc1ccc(-c2coc3ccc(-c4nnc(SCc5cccc(C#N)c5)o4)cc23)cc1 | 2 | 0 | 1 | 0 | 1 | 2 | 5 | 0 | 39 | 0 |
| Nc1nccc2scc(-c3ccc4c(c3)CCN4C(=O)Cc3ccccc3)c12 [GSK2576924] | 19 | 25 | 23 | 0 | 12 | 5 | 0 | 0 | 0 | 4 |
| O=C(NCCNc1ccnc(Nc2ccc(F)cc2)n1)Nc1ccc2c(c1)OCO2 [GSK1379882] | 0 | 25 | 0 | 8 | 7 | 7 | 0 | 7 | 0 | 0 |
| COc1ccc(CNC(=O)NC2CCN(c3ccnc(Nc4ccc(F)cc4)n3)C2)cc1 (stereo not shown) [GSK1379706] | 0 | 0 | 1 | 7 | 0 | 0 | 0 | 2 | 0 | 8 |
| Cc1nnc(-c2ccc(C)c(-c3ccc(C(=O)O)cc3)c2)o1 [GW608005] | 4 | 11 | 0 | 2 | 0 | 0 | 3 | 0 | 0 | 6 |
| Nc1ncnc2c1ncn2-c1cccc2ccccc12 [SKF-97184] | 0 | 0 | 1 | 0 | 0 | 7 | 0 | 2 | 0 | 0 |
| COc1cc2nccc(Nc3cccc(Oc4ccccc4)c3)c2cc1OC.Cl [GW284543] | 0 | 31 | 2 | 2 | 0 | 39 | 0 | 0 | 0 | 55 |
| COc1ccc(-c2cc3c(C)nc(N)nc3n([C@H]3CC[C@H](O)CC3)c2=O)cn1 | 0 | 0 | 0 | 9 | 1 | 99.6 | 98.8 | 99.7 | 100 | 94.1 |
| COc1cc(Nc2nccc(N3CCC(NC(=O)C(C)c4ccc(Cl)cc4)C3)n2)cc(OC)c1OC (stereo not shown) [GSK1379757] | 0 | 11 | 6 | 0 | 0 | 10 | 0 | 6 | 0 | 0 |
| CCC(=O)c1c(-c2ccccc2)c2cc(Cl)ccc2c(=O)n1Cc1cc(S(C)(=O)=O)n(CC(N)=O)n1 | 31 | 0 | 11 | 0 | 0 | 0 | 0 | 0 | 0 | 0 |
| CC(C)(C)c1ccc(C(=O)Nc2cn3cc(-c4ccccc4)ccc3n2)cc1 | 0 | 0 | 0 | 4 | 2 | 0 | 0 | 0 | 14 | 0 |
| Cc1ccc(-c2ccc3c(ccc4sc5c(c43)NC[C@@H](C)N=C5N(C)C)n2)cn1 | 0 | 0 | 0 | 0 | 0 | 0 | 0 | 0 | 55 | 15 |
| Cc1nc(N(C)[C@H]2CN(C(=O)CC#N)CC[C@H]2C)c2cc[nH]c2n1 | 0 | 0 | 0 | 0 | 13 | 0 | 10 | 0 | 0 | 12 |

| SMILES | %Inh (PDPK1) [%] | %Inh (PFTAIRE2) [%] | %Inh (PFTK1) [%] | %Inh (PHKG1) [%] | %Inh (PHKG2) [%] | %Inh (PIK3C2B) [%] | %Inh (PIK3C2G) [%] | %Inh (PIK3CA) [%] | %Inh (PIK3CB) [%] | %Inh (PIK3CD) [%] |
| --- | --- | --- | --- | --- | --- | --- | --- | --- | --- | --- |
| CCn1c(-c2nonc2N)nc2ccccc21 [SB-693162/GW549034] | 0 | 0 | 17 | 21 | 16 | 0 | 0 | 0 | 62 | 0 |
| Cc1ccc(Oc2ccc(Nc3ncnc4cc[nH]c34)cc2C)cn1 | 25 | 7 | 0 | 0 | 0 | 24 | 60 | 5 | 57 | 54 |
| Cc1nnc(-c2ccc3ncn(-c4ccc(S(C)=O)cc4)c3c2)o1 (stereo not shown) | 0 | 12 | 14 | 0 | 0 | 0 | 0 | 0 | 2 | 38 |
| Nc1n[nH]c2nnc(-c3ccccc3)c(-c3ccccc3)c12 [GW554060] | 3 | 8 | 19 | 5 | 0 | 0 | 0 | 0 | 47 | 8 |
| COC(=O)c1c(-c2ccccc2)c2cc(Br)ccc2c(=O)n1Cc1ccc(NC(=O)CCC(=O)O)cc1 | 0 | 17 | 0 | 0 | 0 | 0 | 1 | 0 | 24 | 0 |
| Cc1cccc(-c2nc(Nc3ccc4c(cnn4C)c3)c3ccccc3n2)n1 [GW876731] | 37 | 10 | 22 | 0 | 0 | 0 | 44 | 0 | 3 | 61 |
| COc1cccc(C2=C(N(C)c3ccccc3)C(=O)NC2=O)c1 [SB-334865] | 0 | 0 | 20 | 0 | 0 | 0 | 0 | 0 | 0 | 0 |
| COc1cc2ncn(-c3cc(OCc4ccc(S(C)(=O)=O)cc4)c(C(N)=O)s3)c2cc1OC [GW869979] | 0 | 0 | 0 | 10 | 0 | 0 | 29 | 0 | 30 | 16 |
| CCc1nc(-c2cccc(C)c2)c(-c2ccncc2)s1 | 1 | 0 | 14 | 0 | 9 | 0 | 3 | 0 | 4 | 0 |
| Cc1c(Cn2c(C)nn3c(=O)cc(N4CCO[C@H](C)C4)nc23)cccc1C(F)(F)F [GSK2373690] | 0 | 10 | 11 | 3 | 0 | 0 | 0 | 0 | 96.7 | 65 |
| COc1cc2ncn(-c3cc(OCc4ccncc4Br)c(C(N)=O)s3)c2cc1OC [GW854278] | 0 | 0 | 0 | 8 | 1 | 54 | 12 | 0 | 0 | 5 |
| CCC(=O)c1c(-c2ccccc2)c2cc(Cl)ccc2c(=O)n1Cc1cc(C(=O)NC2CC2)n(C)n1 | 0 | 0 | 0 | 0 | 0 | 0 | 37 | 0 | 21 | 14 |
| O=C1NC(=O)C(c2ccccc2)=C1Nc1cccc(O)c1 [SB-390534] | 0 | 10 | 0 | 0 | 0 | 2 | 4 | 0 | 0 | 0 |
| COc1ccc(-n2cnc3c(N)ncnc32)cc1 [SKF-97236] | 12 | 20 | 17 | 0 | 0 | 0 | 27 | 2 | 9 | 0 |
| Cc1nn2c(=O)cc(N3CCOCC3)nc2n1Cc1cccc(Cl)c1Cl [GSK2342769] | 0 | 0 | 91.7 | 7 | 0 | 89 | 56 | 5 | 89 | 99.6 |
| COc1cc(Nc2nccc(N3CCC(NC(=O)C4COc5ccccc5O4)C3)n2)cc(OC)c1OC (stereo not shown) [GSK1379761] | 2 | 2 | 26 | 12 | 18 | 10 | 0 | 0 | 0 | 42 |
| O=C(Nc1ccc2c(c1)OCO2)NC1CCN(c2ccnc(NCc3ccc(F)cc3)n2)CC1 [GSK1379859] | 0 | 10 | 14 | 0 | 0 | 0 | 0 | 0 | 0 | 0 |
